# Assay results reported in PubChem BioAssay AID1117282 (The Scripps Research Institute Molecular Screening Center, 2014).
# Some of the results follow. A number with no mark means an inactive call. The source made the active and inactive calls.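 How the source made its calls: active means mean inhibition across replicates above a set limit taken from the earlier primary screen (cut at about 11% in these data); inactive means the rest.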
# Molecular target: RNA-editing ligase 1, mitochondrial (Trypanosoma brucei brucei) (UniProt P86926)
# Sequence (P86926 whole entry, looked up): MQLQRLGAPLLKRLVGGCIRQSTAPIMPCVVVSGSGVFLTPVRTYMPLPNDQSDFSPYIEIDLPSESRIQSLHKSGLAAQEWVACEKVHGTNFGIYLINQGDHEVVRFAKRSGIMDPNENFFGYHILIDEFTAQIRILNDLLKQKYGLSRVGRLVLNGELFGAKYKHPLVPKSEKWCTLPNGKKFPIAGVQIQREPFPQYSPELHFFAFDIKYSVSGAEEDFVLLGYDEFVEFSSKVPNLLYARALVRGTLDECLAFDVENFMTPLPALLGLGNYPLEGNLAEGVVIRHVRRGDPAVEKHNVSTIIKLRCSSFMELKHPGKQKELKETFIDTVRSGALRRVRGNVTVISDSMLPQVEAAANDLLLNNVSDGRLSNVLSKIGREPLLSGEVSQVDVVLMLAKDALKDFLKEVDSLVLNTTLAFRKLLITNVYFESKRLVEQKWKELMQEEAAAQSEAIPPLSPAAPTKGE
# Experiment: TbREL1 RNA ligase inhibitors, confirmation, biochemical, FRET fluorescence, triplicate (AID 1117282);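 further: 0% = REL1 with substrate and DMSO and 100% = REL1 plus control inhibitor NSC42067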
# Settings: TbREL1 RNA ligation, at 9.66 µM, stronger effect = higher value
row,SMILES,inhibition
1,COc1cc(NC(=O)CCS(=O)(=O)c2ccc3c(c2)oc(=O)n3C)cc(OC)c1,2.33%
2,O=C(Nc1nc(-c2ccco2)c(-c2ccco2)s1)c1ccco1,6.13%
3,O=C(NCc1ccccc1)[C@@H]1CSC2c3ccccc3C(=O)N21 (some centres undefined),3.84%
4,C=CCn1c(=S)[nH]c2scc(-c3ccco3)c2c1=O,13.8% (active)
5,Nc1ccc2nc3c(=O)[nH]c(=S)[nH]c3nc2c1,14.2% (active)
6,O=C(Nc1cccc(F)c1)NC1CCCCCCC1,4.12%
7,CCCCCn1c(=O)[nH]c2cc(C(=O)NCCCN3CCCCC3C)ccc2c1=O (centres undefined),7.94%
8,COC(=O)C1=C(C)N(Cc2cccc(C(F)(F)F)c2)C(=NCc2ccccc2)NC1c1ccccc1C(F)(F)F (centres undefined),21.2% (active)
9,COc1cc(/C=C/C(=O)n2cnc3ccccc32)cc(OC)c1OC,2.66%
10,CC[C@@H](C)[C@@H]1CN([C@@H](C)CN2CCC[C@H]2CN2C(N)=NC[C@H]2C(C)C)C(=N)N1CCc1ccc(Cl)c(Cl)c1,13.3% (active)
11,CC(C)Cn1c(N)c(C(=O)NCc2cccs2)c2nc3ccccc3nc21,6.35%
12,CC1(C)CC(N2CCN(C(c3ccccc3)c3ccccc3)CC2)=CC(=[N+]2CCCCC2)C1,16.7% (active)
13,COC(=O)C1=C(C)N(Cc2cccc(C(F)(F)F)c2)C(=NCc2cccc(C(F)(F)F)c2)NC1c1ccccc1C(F)(F)F (centres undefined),19.9% (active)
14,COc1c(O)cc2oc(-c3ccc(O)c(O)c3)cc(=O)c2c1O,12.7% (active)
15,COCc1c(N)c(C)nc(Cl)c1C#N,7.44%
16,CN1CCN(/N=C2/C(=O)Nc3ccc([N+](=O)[O-])cc32)CC1,3.63%
17,CNc1nc(Nc2ccc(C)c(Cl)c2)nc(N)c1[N+](=O)[O-],9.65%
18,COc1ccc(C(C(=O)Nc2c(C)cccc2C)N2CCN(c3ccc(C)cc3)CC2)cc1 (centres undefined),-1.79%
19,Cc1nnsc1C(=O)Nc1cccc(Cl)c1C,2.09%
